Data on six compounds can be found in PubChem BioAssay (NCI).

About 83,000 compounds went through this panel and 20% of them were active in at least one assay; those are over-represented in the sample as a whole.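 Testing used 96-well plates and a 48-hour single-concentration exposure. Example: -40 means 40% of the starting cells died.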 Values without a mark were called inactive. Calls of active or inactive are those of the source. How the source made its calls: active means growth percent below 10; inactive means the rest.

Among the test systems are NCI-H23 lung; NCI-H226 lung; HOP-62 NSCLC; NCI-H460 lung; HOP-92 NSCLC; NCI-H522 lung; A549/ATCC NSCLC; 786-0 renal; COLO 205 colon; DU-145 prostate; K-562 leukemia; MALME-3M melanoma; MDA-MB-231 breast; RXF 393 renal; SF-268 CNS; SF-295 CNS; SF-539 CNS; UACC-257 melanoma; M14 melanoma; NCI-H322M lung.
What all share (experiment): NCI-60 one-dose screen, 48 h (100 = growth as untreated, 0 = no growth, -100 = all killed)
Common to all, as to settings: 10 µM unless noted

With `CCC/C(=N\NC(N)=O)C(OC)OC`, the growth in the assay on NCI-H23 lung was 99.9%; in the assay with NCI-H226 lung, 108%; with HOP-62 NSCLC, 109%; in the assay on NCI-H460 lung, 109%; in the assay on HOP-92 NSCLC, 68.4%; in the assay on NCI-H522 lung it was 79.9%. Also, the growth in the assay on A549/ATCC NSCLC was 93.6%; in the assay on 786-0 renal, 99.4%; in the assay on COLO 205 colon, 110%; with DU-145 prostate, 96.2%; in the assay with K-562 leukemia it was 118%; in the assay on MALME-3M melanoma it was 99.5%. In addition, the growth in the assay on MDA-MB-231 breast is 85.8%; in the assay with RXF 393 renal, 102%; with SF-268 CNS, 98.9%; with SF-295 CNS it was 112%; in the assay with SF-539 CNS, 89.2%; in the assay on UACC-257 melanoma, 103%. In addition, the growth in the assay on M14 melanoma is 96.9%.
For `C=CC1(C)C(O[Si](C)(C)C(C)(C)C)CC2C3OC(=O)NC31c1cccc3c1[C@H](C(=O)N3C)C2(C)C` (stereo partly drawn), the growth with NCI-H23 lung is 59.7%; with NCI-H226 lung, 66.7%; in the assay on HOP-62 NSCLC, 85.5%; in the assay with NCI-H460 lung, 44.7%; in the assay on HOP-92 NSCLC, 29.4%; with NCI-H522 lung, 44.1%. Further, the growth was 73.6% in the assay on 786-0 renal; 40.8% in the assay on COLO 205 colon; 76.2% in the assay on DU-145 prostate; 34% with K-562 leukemia; 64% in the assay with MALME-3M melanoma; 43.3% in the assay with MDA-MB-231 breast. The growth in the assay on RXF 393 renal is 68.6%; in the assay on SF-268 CNS, 73.6%; in the assay with SF-295 CNS it was 46.9%; with SF-539 CNS, 65.4%; in the assay on UACC-257 melanoma, 33.1%; with M14 melanoma, 48.5%.
As for `O=C(CCCCCCCCC(=O)N/N=C\c1cc(Cl)ccc1O)N/N=C\c1cc(Cl)ccc1O`, the growth was 47.9% with NCI-H23 lung; 15.4% in the assay on NCI-H226 lung; 30.7% in the assay with HOP-62 NSCLC; 7.22% (active) with NCI-H460 lung; 47.6% in the assay with HOP-92 NSCLC; 34.3% in the assay with NCI-H522 lung. The growth is 38.2% with A549/ATCC NSCLC; 16.3% with 786-0 renal; 36.9% with COLO 205 colon; 30.5% in the assay with DU-145 prostate; 23.7% with K-562 leukemia; 37.6% with MALME-3M melanoma. For the same compound, the growth with MDA-MB-231 breast was 37%; in the assay on RXF 393 renal, 46.7%; with SF-268 CNS, 28.3%; in the assay on SF-295 CNS, 21.9%; in the assay with SF-539 CNS, 15.6%; in the assay on UACC-257 melanoma it was 23.6%. In addition, the growth in the assay on M14 melanoma is 17.7%.
For `COc1ccc(-c2ccc(-c3ccc(C(=N)N)cn3)s2)cc1`, the growth was 84.5% in the assay with NCI-H226 lung; 91.9% with NCI-H322M lung; 90% in the assay on HOP-62 NSCLC; -22.6% (active) in the assay with NCI-H460 lung; 80% in the assay on HOP-92 NSCLC; 82.4% in the assay with NCI-H522 lung. The growth in the assay with A549/ATCC NSCLC was 63.6%; with 786-0 renal, 99.7%; in the assay on COLO 205 colon it was 62.4%; in the assay with DU-145 prostate, 64.2%; in the assay on K-562 leukemia it was 0.33% (active); in the assay on MALME-3M melanoma, 102%. The growth in the assay with MDA-MB-231 breast was 87.7%; in the assay on RXF 393 renal, 97.8%; in the assay on SF-268 CNS it was 99%; with SF-295 CNS it was 104%; with SF-539 CNS, 94.3%; with UACC-257 melanoma, 102%. Moreover, the growth in the assay on M14 melanoma was 101%.
For `CCN1C(=O)N(CC)C2C1NN=c1s/c(=C\c3cc4ccccc4[nH]3)c(=O)n12` (stereo not drawn), the growth with NCI-H226 lung is 38.6%; with NCI-H322M lung, 50.6%; with HOP-62 NSCLC, 16.5%; in the assay on NCI-H460 lung it was 0.818% (active); in the assay with HOP-92 NSCLC it was -5.71% (active); with NCI-H522 lung, -12.2% (active). In addition, the growth in the assay on A549/ATCC NSCLC is 0.183% (active); in the assay with 786-0 renal, 28.9%; in the assay with COLO 205 colon, -32.5% (active); in the assay with DU-145 prostate it was 16.4%; in the assay with K-562 leukemia it was 9.13% (active); with MALME-3M melanoma it was 33.4%. For the same compound, the growth was 14.7% in the assay with MDA-MB-231 breast; 47.3% in the assay with RXF 393 renal; 25.6% with SF-268 CNS; 18.6% in the assay on SF-295 CNS; -21.9% (active) in the assay on SF-539 CNS; 45.5% with UACC-257 melanoma. Also, in the assay on M14 melanoma, the growth is 19.8%.
`CN(C)c1ccc(-c2cc(-c3ccc(Nc4nc(Nc5ccc(Cl)cc5)nc(Nc5ccc(Cl)cc5)n4)cc3)nc(N)c2C#N)cc1`: the growth in the assay with NCI-H226 lung was 107%; in the assay with NCI-H322M lung, 115%; with HOP-62 NSCLC it was 73%; in the assay with NCI-H460 lung, 86.3%; with HOP-92 NSCLC, 46.3%; with NCI-H522 lung it was 87.6%. The growth was 72.3% with A549/ATCC NSCLC; 72.4% in the assay with 786-0 renal; 69.8% in the assay on COLO 205 colon; 95.8% with DU-145 prostate; 68.4% in the assay on K-562 leukemia; 81.8% in the assay with MALME-3M melanoma. Also, the growth with MDA-MB-231 breast is 77.4%; in the assay with RXF 393 renal it was 37.1%; with SF-268 CNS, 94.9%; with SF-295 CNS, 64%; with SF-539 CNS, 77.9%; in the assay with UACC-257 melanoma, 99.1%. For the same compound, the growth in the assay with M14 melanoma is 71.4%.
